Assay results from PubChem BioAssay (NCI).
Compounds without any hit were thinned out: in the full panel of roughly 83,000, 20% have a hit.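 Values shown are percent growth following 48 h exposure of cells in 96-well plates to a single concentration of compound; below 10 was considered active.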 Values without a mark were called inactive. Active and inactive are the calls of the source.

System: HL-60(TB) leukemia
Test: NCI-60 one-dose screen, 48 h (100 = growth as untreated, 0 = no growth, -100 = all killed)
Settings: 10 µM unless noted

SMILES	growth
COc1cc(/C=C/C(=O)c2c(C)oc3nc[nH]c(=O)c23)cc(OC)c1OC	65.9%
CC(=O)Cc1cc(-c2cc(CC(C)=O)[nH]n2)n[nH]1	88.1%
O=C1CCC(c2c(O)cc(O)c3c(=O)c(O)c(-c4ccc(O)c(O)c4)oc23)N1 (stereo not given)	87%
O=C1c2ccc3c4c(ccc(c24)C(=O)N1CCCNCc1ccccc1F)C(=O)N(CCCNCc1ccccc1F)C3=O	-59% (active)
Cc1cc(NCCCCNc2ccnc3cc(Cl)ccc23)nc(Nc2ccc(C(=O)N3CCCCC3)cc2)n1	-59.3% (active)
Clc1ccccc1Nc1ccc2nnc(-c3ccncc3)n2n1	75.8%
COc1cc(-c2ccc(-c3ccc(C(=N)N)s3)s2)cc(OC)c1OC	-56.6% (active)
COc1ccc(-c2cc(-c3cccnc3)nc3sc4c(N)c(C(C)=O)c(-c5ccccc5)nc4c23)cc1OC	78%
C=C(C)[C@@H]1CC[C@]2(C(=O)NCCCO)CC[C@]3(C)[C@H](CC[C@@H]4[C@@]5(C)CCCNC(C)(C)[C@@H]5CC[C@]43C)[C@@H]12	34.1%
C=C(c1ccc(N(C)C)cc1)c1ccc(N(C)C)cc1	-6.12% (active)
CC1(C)S[C@@H]2[C@H](NC(=O)[C@H](C(=O)O)c3cccs3)C(=O)N2[C@H]1C(=O)O	106%
Cc1cc(NC(=O)C2c3ccccc3C(=O)N(CC(C)C)C2c2cccs2)no1 (stereo not given)	0.0249% (active)
NC1CCN(c2nc(Nc3cccc(C(F)(F)F)c3)c3c(=O)[nH]ccc3n2)CC1	-61.2% (active)
[2H]C([2H])([2H])Oc1ccc(/C=C/C(=O)/C=C(O)/C=C/c2ccc(OC([2H])([2H])[2H])c(OC([2H])([2H])[2H])c2)cc1OC([2H])([2H])[2H]	54.5%
COc1ccc(OCC(O)CN2CCN(c3ccc(Cl)cc3)CC2)cc1 (stereo not given)	105%
COC(=O)c1cncc(C(=O)Nc2ccc(-n3cnc4ccccc43)cc2)c1	93.7%
COc1cc(/C=C/c2ccc3c(Br)cc(Br)c(O)c3n2)ccc1O	-47.3% (active)
CN(C)CCN(Cc1ccccc1)c1ccc2ccccc2n1	89.7%
O=C(O)CS(=O)c1ccc(Cl)cc1 (stereo not given)	86.2%
COC(=O)c1c(C)nc(C)c2c1C(=O)C(Br)=C(NCCN1CCOCC1)C2=O	61.9%

SMILES	growth
O=C1c2ccccc2OC=C(c2ccccc2)N1CCCCNc1ccc(S(=O)(=O)Nc2ncccn2)cc1	73.1%
COc1ccc(-c2nnc(COc3ccc(NS(=O)(=O)c4ccc(OC)cc4)cc3F)o2)cc1	76.6%
CN1C(=O)N(C)C2C1NN=c1s/c(=C\c3ccc([N+](=O)[O-])cc3)c(=O)n12 (stereo not given)	7.14% (active)
CCn1c(Sc2nnc(NC(=O)CSC(=S)N3CCCCC3)s2)nc2c1c(=O)n(C)c(=O)n2C	95%
O=C(Oc1cccc2ccccc12)c1ccccc1C(=O)c1ccccc1	-8.79% (active)
COc1cc2c(cc1OCCCN1CCN(CCCOc3cc4c(cc3OC)C(=O)N3CC(F)(F)C[C@H]3C=N4)CC1)N=C[C@@H]1CC(F)(F)CN1C2=O	15.7%
COc1ccc2c(c1)Oc1nc(N)c(C#N)c(N)c1C2Sc1ccc(O)cc1 (stereo not given)	9.8% (active)
O=C(O)c1ccc2c(c1Cl)C(=O)c1ccccc1C2=O	56.6%
Cc1nc(N)[nH]c(=O)c1C	218%
Cc1cc(N(CCNc2ccnc3cc(Cl)ccc23)Cc2cccs2)nc(Cl)n1	-72.4% (active)
CCO/C=C1\SC(=S)N(c2cccc(C)c2)C1=O	99%
COc1ccc(/C=C2\SC(=Nc3ccccc3)NC2=O)cc1	-70.8% (active)
O=C1CCc2c(sc3[nH]c(=S)n(Cc4ccc(Cl)cc4)c(=O)c23)C1	-5.26% (active)
CCNC(=O)Oc1ccc(/C(=C(\C)c2ccc(Cl)cc2)c2ccc(OCCN3CCCCC3)cc2)cc1	16.8%
COc1ccc(C(=O)N/N=C/c2ccc(O)cc2O)cc1Nc1ccnc(C(F)(F)F)c1	14.4%
O=S(=O)(NCCNc1cc(-c2cn(-c3ccccc3)nc2-c2cccc(O)c2)ccn1)c1ccccc1	33.9%
CCn1cnc2c1c(=O)[nH]c(=O)n2CC1CCC(CNS(=O)(=O)c2ccc(OC3CCOCC3)c(F)c2)CC1 (stereo not given)	13.2%
COc1cc(Cl)cc(-c2nn(-c3cccc(NC(=O)Nc4cc(C(F)(F)F)cc(C(F)(F)F)c4)c3)cc2-c2ccncc2)c1	-20.1% (active)
Cc1ccc(S(=O)(=O)N(C)CCCCCC(=O)O)cc1	93.4%
Fc1ccccc1-c1cnn2cc(-c3ccccc3)cnc12	98.6%
